PubChem BioAssay AID1662 (Broad Institute, 2009)
Screen size: about 300,000 compounds; about 4,000 (1.3%) were called active.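 The calls were made as follows: active = mean replicate score, as percent of positive control median, at least 50; inconclusive = mean below 50 but one replicate at or above 50; inactive = mean and every replicate below 50.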 The list comes from a sample in which actives are over-represented; it also holds similar structures and randomly drawn compounds.

Test: kanamycin survival loss of SKKanGAS strain – BacTiter-Glo luminescence, streptokinase expression inhibitor project, primary screen (AID 1662);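 also: strain carries kanamycin resistance gene driven by streptokinase promoter and grows in 40 µg/ml kanamycin; loss of luminescence reflects streptokinase promoter inhibition or plain growth inhibition; 0% = median of DMSO wells and 100% = positive control at its reference dose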
Details: S. pyogenes SKKanGAS, kanamycin growth, 6 h, at 7.5 µM, hits give high values

Compound | inhibition
CC1CCc2c(nc3ncnn3c2Nc2ccc(OC(F)(F)F)cc2)C1 (stereo not drawn) | 2.5% (inactive)
C/C(=N\Nc1nncc2ccccc12)c1ccc(Cl)c([N+](=O)[O-])c1 | -1.2% (inactive)
COCc1ccc(C(=O)NC2CC(C)(C)Cc3c2cnn3-c2ccc(C)cc2)o1 (stereo not drawn) | -6.03% (inactive)
CC(C)=N/N=C1/NC(=O)C(Cc2ccccc2)S1 (stereo not drawn) | 0.633% (inactive)
Cc1ccc(S(=O)(=O)c2ccc(Cl)cc2)cc1S(=O)(=O)NC(C(=O)O)C(C)C (stereo not drawn) | 0.0508% (inactive)
CC(=O)Oc1ccc(-c2cccc(C(=O)N3CCCCC3)c2)cc1 | -5.29% (inactive)
COc1ccc2nc(Nc3nc4ccc(NC(C)=O)cc4s3)sc2c1 | 54.9% (active)
COc1ccc(C(=O)NC2=NCCS2)c(OC)c1 | -2.91% (inactive)
Clc1ccc(Nc2nc(-c3cccs3)cs2)nc1 | 64.4% (active)
Oc1c(Cl)cc(Cl)c(Cl)c1Cc1c(O)c(Cl)cc(Cl)c1Cl | 109% (active)
CCc1nc2ccc(C(=O)N3CCN(c4cccc(Cl)c4)CC3)cc2nc1CC | 7.12% (inactive)
C[C@H]1[C@H]2c3nc4ccccc4n3C[C@H]1ON2C1CCCCC1 | -3.38% (inactive)
O=C(c1ccc(OC2CCN(C(=O)c3cccnc3)CC2)cc1)N1CCCCCC1 | -5.73% (inactive)
Clc1c(OCCCn2ccnc2)ccc2ccccc12 | 5.1% (inactive)
O=C(O)c1ccccc1NC(=S)NC(NC(=O)c1ccccc1[N+](=O)[O-])C(Cl)(Cl)Cl (stereo not drawn) | -2.95% (inactive)
O=C(CN1C(=O)S/C(=C\c2ccccc2F)C1=O)NCCCn1ccnc1 | 2.35% (inactive)
CCOC(=O)/C(C#N)=C/c1cn(CCC(=O)O)nc1-c1ccc(Br)cc1 | -0.784% (inactive)
CN(C)c1ccc(/C=N/N(Cc2ccccc2)c2ccccc2)cc1 | -5.9% (inactive)
Clc1cccc(N=C2NN=C(c3ccc4c(c3)OCCO4)CS2)c1 | 21.6% (inactive)
COc1ccc(C(=O)O)cc1S(=O)(=O)NCc1cccnc1 | 0.329% (inactive)
Cc1ccc(OCC(=O)NCCCNC(=O)c2ccco2)cc1C | 2.37% (inactive)
C=CCNc1nc(N)c([N+](=O)[O-])c(NC2CCCCC2)n1 | 6.03% (inactive)
CC1(C(=O)NNC(=S)NCC2CCCO2)CC1(Cl)Cl (stereo not drawn) | 2.55% (inactive)
Cc1ccc(C)c(N2CCN(C(=O)CCCCCn3c(=S)[nH]c4ccc(N5CCOCC5)cc4c3=O)CC2)c1 | 50.8% (active)

Compound | inhibition
O=C(CSc1nc(Nc2ccccc2)nc(N2CCOCC2)n1)Nc1cc(Cl)ccc1O | 78.3% (active)
COc1cc(C=O)ccc1Oc1nnnn1-c1ccccc1 | 24.2% (inactive)
O=c1[nH]cnc2c1c(-c1ccccc1)cn2-c1ccc(F)cc1 | -1.74% (inactive)
O=[N+]([O-])c1cc(Br)c(O)c(/C=N/Nc2nc3ccccc3s2)c1 | 92% (active)
Cc1ccsc1CNn1cnnc1SCc1ccccc1F | -0.394% (inactive)
CC1(C)c2[nH]c3ccccc3c2C[C@H]2C(=O)N(N)CC(=O)N21 | 1.39% (inactive)
O=C(c1cc2ccccc2o1)N1CCN(c2cccc(C(F)(F)F)c2)CC1 | 0.601% (inactive)
O=C(Nc1ccc(S(=O)(=O)Nc2ncccn2)cc1)C12CC3CC(CC(C3)C1)C2 | 7.21% (inactive)
O=C(c1cc2c(s1)CCC2)N1CCN(c2ccccc2)CC1 | 3.4% (inactive)
CC(C)(C)NC(=O)C(=O)NN=C1CCCCCCC1 | -3.09% (inactive)
Cc1nn2c(NCCN(C)C)c3c(nc2c1-c1ccccc1)CCC3 | 6.41% (inactive)
Cc1nc(COc2cc3oc(=O)cc(C)c3cc2Cl)cs1 | -7.93% (inactive)
Cc1ccc(C2Nc3cccc4cccc(c34)N2)cc1 | 9.05% (inactive)
CCOCCCNC(=O)C(NC(=O)c1ccc(=O)[nH]c1)c1ccc(Cl)cc1 (stereo not drawn) | -3.58% (inactive)
O=C1/C(=C\c2ccccc2Cl)SC(=S)N1CCC(=O)N1CCCc2ccccc21 | -4.28% (inactive)
O=C(O)c1ccc(Cn2c(=S)[nH]c3cc(Cl)ccc3c2=O)cc1 | 9.12% (inactive)
Cc1ccc(-c2csc(NNC(=O)c3ccccc3)n2)cc1 | 55.1% (active)
CCn1cc(CCC(=O)NCc2ccc(F)cc2)c2ccccc21 | 0.859% (inactive)
CN(CCc1ccccn1)S(=O)(=O)c1ccc2c3c(cccc13)C(=O)N2 | -0.86% (inactive)
CSc1nc2ccc(NC(=O)c3c(F)cccc3F)cc2s1 | -1.79% (inactive)
CCCn1c(=N)n(CC(=O)c2ccc(Cl)c(Cl)c2)c2ccccc21 | 2.77% (inactive)
CC(=O)Nc1nc2ccccc2n1Cc1ccc(C)cc1 | 24.3% (inactive)
O=C(N/N=C/c1cc(Br)c(O)c([N+](=O)[O-])c1)C(O)(c1ccccc1)c1ccccc1 | 4.7% (inactive)
COc1cc(OC)cc(C(=O)NC(=S)N2CCN(c3ccc(C(F)(F)F)cc3[N+](=O)[O-])CC2)c1 | 86.6% (active)

Compound | inhibition
CN(CCO)c1ccc(/C=N/Nc2nncc3ccccc23)cc1 | 68.8% (active)
Cc1c(C(N)=O)sc2ncn(CCOc3ccccc3)c(=O)c12 | 2.66% (inactive)
COc1ccc(C(=NN)c2ccc(OC)cc2)cc1 | -9.25% (inactive)
COCc1cc(=O)n2[nH]c(C)c(-c3ccccc3)c2n1 | -14.5% (inactive)
CCOc1cc(N2CCOCC2)c(OCC)cc1NC(=O)c1ccc(C)s1 | -3.59% (inactive)
O=C(NCC(c1cccs1)N1CCOCC1)c1cc(-c2ccccn2)nc2ccccc12 (stereo not drawn) | -7.21% (inactive)
CCOC(=O)CC(NC(=O)C1c2ccccc2Oc2ccccc21)c1ccc(C)cc1 (stereo not drawn) | 5.34% (inactive)
Cc1ccc(N=C2SCCCN2C(=O)c2cccc(N3C(=O)CCC3=O)c2)cc1Cl | 1.34% (inactive)
O=C(CN1C(=O)/C(=C\c2ccccc2F)SC1=S)Nc1nc2ccccc2s1 | 94.2% (active)
Cc1cc(C)c(C2C3=C(Nc4c2c(C)nn4-c2ccccn2)c2ccccc2C3=O)c(C)c1 (stereo not drawn) | 57.1% (active)
O=C(Nc1ccc2nc3n(c(=O)c2c1)CCCCC3)c1ccccc1Cl | -2.99% (inactive)
CCc1c(O)cc2n(c1=O)-c1ccccc1C2(C)C | 17.4% (inactive)
Cc1cccc(OCC(=O)NC2CC(C)(C)NC(C)(C)C2)c1 | 1.54% (inactive)
CCc1ccc(NC(=O)CN2C(=O)COc3ccc(S(=O)(=O)N4CCCC4)cc32)cc1 | 2.1% (inactive)
Cc1cc(Cl)c2oc(C(=O)NC(C)c3ccncn3)c(C)c2c1 (stereo not drawn) | -5.52% (inactive)
Cc1ccc(C(=O)Nc2nc(N)n(-c3ccccc3)n2)cc1 | 5.73% (inactive)
COc1c(O)cc2oc(-c3ccc(O)c(O)c3)cc(=O)c2c1O | 3.54% (inactive)
CCCNC(=O)C(=O)Nc1cc2c3c(c1)CCC(=O)N3CCC2 | -4.99% (inactive)
CNC(=O)c1[nH]cnc1C(=O)N[C@@H](CC(C)C)C(=O)OC(C)(C)C | -5.44% (inactive)
Cc1nc2ccc(S(=O)(=O)N(C)CC(=O)NC(C)c3ccccc3)cc2s1 (stereo not drawn) | -15% (inactive)
Cc1[nH]n(-c2cccc(Cl)c2)c(=O)c1/C=N/n1c(C)nc2ccccc2c1=O | 79.2% (active)
CCOC(=O)C(C)n1cnc2sc(C)c(C)c2c1=O (stereo not drawn) | 2.1% (inactive)
O=C(Nc1nnc(-c2ccc(Cl)cc2)o1)c1ccccc1Br | 93.9% (active)
CC1=CC=CN2C1=NC(=O)CC2(C)C(=O)N(CC(=O)NC1CCCC1)c1ccccc1C (stereo not drawn) | 1.46% (inactive)

Compound | inhibition
CCc1cc(=O)oc2c(C)c(OCC(=O)N3CC[C@@]4(O)CCCC[C@H]4C3)ccc12 | -5.4% (inactive)
Cc1c(CN2CCC(n3nccc3NC(=O)CCc3ccccc3)CC2)cnn1C | 1.52% (inactive)
CCOC(=O)N1CCN(c2cc(C)c([N+](=O)[O-])cc2F)CC1 | 15.6% (inactive)
CCn1c(SCC(=O)Nc2ccc(S(=O)(=O)Nc3onc(C)c3C)cc2)nnc1-c1ccccc1 | -0.983% (inactive)
COCCCNC(=O)CSc1nc2ccc(N3CCOCC3)cc2c(=O)n1CCc1ccccc1 | 34.6% (inactive)
Cc1cccn2c(CNCC(C)Oc3cccnc3)c(C(=O)N3CCOCC3)nc12 (stereo not drawn) | -4.82% (inactive)
Cc1ccc(C(=O)O)cc1NC(=O)c1ccc(Cn2nc(C)c(Cl)c2C)o1 | 5.19% (inactive)
COc1ccc(N(C(=O)c2snc(C(N)=O)c2N)C(C(=O)NC2CCCC2)c2ccco2)cc1OC (stereo not drawn) | 2.77% (inactive)
CCC(=O)Nc1nc2ccccc2n1Cc1ccccc1C | 61.8% (active)
Oc1c(CN2CCN(c3ccc(F)cc3)CC2)cc(Cl)c2cccnc12 | 81.2% (active)
CC(C)=CCc1c(O)c(CC=C(C)C)c2occ(-c3ccc(O)cc3)c(=O)c2c1O | 105% (active)
COc1ccc(C(CNC(=O)c2ccc(S(=O)(=O)Nc3ccccc3C)cc2)N2CCOCC2)cc1 (stereo not drawn) | -13.5% (inactive)
O=C(O)c1cccc(N=NN2CCCCCC2)c1 | 5.53% (inactive)
O=C(Nc1ccccc1)c1nnsc1S(=O)(=O)c1ccc(Cl)cc1 | 85.8% (active)
O=C(Nc1ccccc1Cl)Nc1cccc2cccnc12 | -4.43% (inactive)
O=C(Nc1ccccc1Cl)NC1(C(=O)N2CCOCC2)CCCCC1 | -13% (inactive)
NC(=O)Cn1cc(/C=N\NS(=O)(=O)c2ccccc2)c2ccccc21 | -0.681% (inactive)
N=c1c2c(-c3ccccc3)c(-c3ccccc3)oc2ncn1Cc1ccco1 | 63.5% (active)
COc1ccc(NC(=O)CCCC(=O)c2ccccc2)cc1 | 1.96% (inactive)
COC(=O)N/N=C/c1ccc(/C=N/NC(=O)OC)cc1 | -10.9% (inactive)
CN(C)CCN(Cc1ccccc1)S(=O)(=O)c1csc(C(N)=O)c1 | -1.24% (inactive)
